Experimental data taken from PubChem BioAssay AID1159580 (chemical genetic matrix, 2015).
Hit rate of the full screen: of about 5,500 compounds, about 2,000 (36%) were called active. About 18% were inconclusive and are not listed. No stated cut-off is given here; in the data, active means normalized growth mostly below about 0.91 (no sharp cut-off); inconclusive means no clear call, values can overlap the other calls; inactive means mostly above about 0.92. The list shows a part of the results.

Assay: chemical genetic growth profiling, strain panel (AID 1159580);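 further: tested at 20 µM; growth read once vehicle control cultures reached saturation at 30 °C; 1 = growth at the plate median or of vehicle wells; lower values mean less growth of the strain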
Details: growth OD

Measured: normalized growth

CCOC([O-])=Nc1c[n+](N2CCOCC2)no1
inactive: S. cerevisiae deletion strains, locus YJR075W, strain HOC1, hits give low values 1.01 | S. cerevisiae deletion strains, locus YKL009W, strain mrt4, hits give low values 1.05 | S. cerevisiae deletion strains, locus YKL068W, hits give low values 0.993 | S. cerevisiae deletion strains, locus YKL085W, strain MDH1 (second series), hits give low values 1.04 | S. cerevisiae deletion strains, locus YKL085W, strain MDH1, hits give low values 1.04 | S. cerevisiae deletion strains, locus YKL160W, strain elf1, hits give low values 0.984 | S. cerevisiae deletion strains, locus YKL190W, strain CNB1, hits give low values 1.01 | S. cerevisiae deletion strains, locus YKR001C, strain vps1, hits give low values 0.976 | S. cerevisiae deletion strains, locus YKR026C, strain gcn3, hits give low values 0.994 | S. cerevisiae deletion strains, locus YKR091W, strain srl3, hits give low values 0.995 | S. cerevisiae deletion strains, locus YLL001W, strain dnm1, hits give low values 0.988 | S. cerevisiae deletion strains, locus YLL026W, hits give low values 0.993 | S. cerevisiae deletion strains, locus YLL041C, strain sdh2, hits give low values 0.988 | S. cerevisiae deletion strains, locus YLR027C, strain aat2, hits give low values 0.997 | S. cerevisiae deletion strains, locus YLR039C, strain RIC1, hits give low values 1.02 | S. cerevisiae deletion strains, locus YLR058C, strain SHM2, hits give low values 1.01 | S. cerevisiae deletion strains, locus YLR102C, strain apc9, hits give low values 0.999 | S. cerevisiae deletion strains, locus YLR113W, strain HOG1, hits give low values 1.01 | S. cerevisiae deletion strains, locus YLR221C, strain rsa3, hits give low values 0.985 | S. cerevisiae deletion strains, locus YLR258W, strain gsy2, hits give low values 0.999 | S. cerevisiae deletion strains, locus YLR262C, strain YPT6 (second series), hits give low values 1.01 | S. cerevisiae deletion strains, locus YLR262C, strain YPT6, hits give low values 1.05 | S. cerevisiae deletion strains, locus YLR268W, strain sec22, hits give low values 0.964 | S. cerevisiae deletion strains, locus YLR320W, strain mms22, hits give low values 0.987 | S. cerevisiae deletion strains, locus YLR330W, strain CHS5, hits give low values 1.01 | S. cerevisiae deletion strains, locus YLR342W, strain FKS1 (second series), hits give low values 1.02 | S. cerevisiae deletion strains, locus YLR342W, strain FKS1, hits give low values 1 | S. cerevisiae deletion strains, locus YLR357W, strain rsc2, hits give low values 0.984 | S. cerevisiae deletion strains, locus YLR370C, strain arc18, hits give low values 0.982 | S. cerevisiae deletion strains, locus YLR371W, strain rom2, hits give low values 0.994 | S. cerevisiae deletion strains, locus YLR384C, strain iki3, hits give low values 0.994 | S. cerevisiae deletion strains, locus YLR418C, strain cdc73, hits give low values 0.993 | S. cerevisiae deletion strains, locus YML016C, strain PPZ1, hits give low values 1.02 | S. cerevisiae deletion strains, locus YML032C, strain rad52, hits give low values 0.984 | S. cerevisiae deletion strains, locus YML120C, strain ndi1, hits give low values 0.994 | S. cerevisiae deletion strains, locus YML124C, strain tub3, hits give low values 1 | S. cerevisiae deletion strains, locus YMR058W, strain fet3, hits give low values 0.995 | S. cerevisiae deletion strains, locus YMR078C, strain ctf18, hits give low values 0.996 | S. cerevisiae deletion strains, locus YMR125W, strain sto1, hits give low values 1.01 | S. cerevisiae deletion strains, locus YMR129W, hits give low values 0.994 | S. cerevisiae deletion strains, locus YMR205C, strain PFK2, hits give low values 0.995 | S. cerevisiae deletion strains, locus YMR223W, strain ubp8, hits give low values 0.998 | S. cerevisiae deletion strains, locus YMR231W, strain pep5, hits give low values 0.994 | S. cerevisiae deletion strains, locus YMR263W, strain SAP30, hits give low values 1.02 | S. cerevisiae deletion strains, locus YMR307W, strain GAS1, hits give low values 1.04 | S. cerevisiae deletion strains, locus YNL067W, strain RPL9B, hits give low values 1 | S. cerevisiae deletion strains, locus YNL071W, strain lat1, hits give low values 1 | S. cerevisiae deletion strains, locus YNL128W, strain TEP1, hits give low values 1.01 | S. cerevisiae deletion strains, locus YNL153C, strain GIM3, hits give low values 1 | S. cerevisiae deletion strains, locus YNL183C, strain NPR1, hits give low values 0.999 | S. cerevisiae deletion strains, locus YNL209W, strain ssb2, hits give low values 0.993 | S. cerevisiae deletion strains, locus YNL233W, strain BNI4, hits give low values 1.02 | S. cerevisiae deletion strains, locus YNL248C, strain rpa49, hits give low values 0.992 | S. cerevisiae deletion strains, locus YNL250W, strain rad50, hits give low values 0.982 | S. cerevisiae deletion strains, locus YNL271C, strain bni1, hits give low values 0.981 | S. cerevisiae deletion strains, locus YNL298W, strain CLA4, hits give low values 0.982 | S. cerevisiae deletion strains, locus YNL307C, strain MCK1, hits give low values 1.01 | S. cerevisiae deletion strains, locus YNL322C, strain KRE1 (second series), hits give low values 0.99 | S. cerevisiae deletion strains, locus YNL322C, strain KRE1, hits give low values 1.01 | S. cerevisiae deletion strains, locus YNR049C, strain mso1, hits give low values 0.988 | S. cerevisiae deletion strains, locus YNR052C, strain pop2, hits give low values 0.989 | S. cerevisiae deletion strains, locus YOL006C, strain TOP1, hits give low values 1.03 | S. cerevisiae deletion strains, locus YOL012C, strain htz1 0.747 | S. cerevisiae deletion strains, locus YOL147C, strain pex11, hits give low values 0.978 | S. cerevisiae deletion strains, locus YOR001W, strain rrp6, hits give low values 1.01 | S. cerevisiae deletion strains, locus YOR061W, strain CKA2, hits give low values 1.02 | S. cerevisiae deletion strains, locus YOR069W, strain VPS5, hits give low values 1.01 | S. cerevisiae deletion strains, locus YOR070C, strain gyp1, hits give low values 0.994 | S. cerevisiae deletion strains, locus YOR080W, strain dia2, hits give low values 0.997 | S. cerevisiae deletion strains, locus YOR083W, strain WHI5, hits give low values 0.988 | S. cerevisiae deletion strains, locus YOR106W, strain vam3, hits give low values 1.01 | S. cerevisiae deletion strains, locus YOR136W, strain idh2, hits give low values 0.993 | S. cerevisiae deletion strains, locus YOR144C, strain elg1, hits give low values 0.991 | S. cerevisiae deletion strains, locus YOR184W, strain ser1, hits give low values 1 | S. cerevisiae deletion strains, locus YOR231W, strain MKK1, hits give low values 1.01 | S. cerevisiae deletion strains, locus YOR265W, strain rbl2, hits give low values 0.991 | S. cerevisiae deletion strains, locus YOR270C, strain vph1, hits give low values 1.04 | S. cerevisiae deletion strains, locus YOR290C, strain snf2, hits give low values 0.992 | S. cerevisiae deletion strains, locus YOR316C, strain cot1, hits give low values 0.998 | S. cerevisiae deletion strains, locus YPL051W, strain arl3, hits give low values 0.995 | S. cerevisiae deletion strains, locus YPL055C, strain LGE1, hits give low values 1.04 | S. cerevisiae deletion strains, locus YPL078C, strain atp4, hits give low values 1 | S. cerevisiae deletion strains, locus YPL106C, strain sse1, hits give low values 0.963 | S. cerevisiae deletion strains, locus YPL240C, strain hsp82, hits give low values 0.981 | S. cerevisiae deletion strains, locus YPL241C, strain CIN2, hits give low values 1.01 | S. cerevisiae deletion strains, locus YPL256C, strain CLN2, hits give low values 1.04 | S. cerevisiae deletion strains, locus YPR119W, strain clb2, hits give low values 0.994 | S. cerevisiae deletion strains, locus YPR141C, strain kar3, hits give low values 0.983 | S. cerevisiae deletion strains, locus YPR163C, strain tif3, hits give low values 0.984 | S. cerevisiae deletion strains, locus YPR167C, strain met16, hits give low values 1 | S. cerevisiae deletion strains, strain wtn01, hits give low values 0.98 | S. cerevisiae strains, strain wild type, hits give low values 1.02
